Assay results: PubChem BioAssay AID686978 (National Center for Advancing Translational Sciences (NCATS), 2013)
About 64,000 (15%) of roughly 420,000 compounds were called active. Roughly 27% stayed inconclusive and do not appear here. Calls come from the whole dose curve; as a rule, active = well fitted inhibition curve with a large enough effect; inconclusive = small, poorly fitted or top-dose-only effect; inactive = flat fitted curve, though single readings scatter. These entries were drawn from the full list.

assay: qHTS for Inhibitors of human tyrosyl-DNA phosphodiesterase 1 (TDP1): qHTS in cells in absence of CPT; details: DT40 Tdp1-/- hTDP1 cells, no CPT, ATP luminescence, 48 h; activity change, negative = growth inhibition: at 46.2 µM (top of the series); note: nearly all actives have a fitted effect of over 55% in size
Outline: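 No-CPT arm: Tdp1-/-;hTDP1 DT40 cells (400/well) plus compounds, incubated ≥48 hr at 37 °C. Readout CellTiter-Glo luminescence.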
% is set by controls: 0 for no effect and ±100 for the full control effect; potency is the fitted concentration of half-maximal effect.

SMILES	Potency	activity change, negative = growth inhibition
Cc1ccc(Cn2cc(C(=O)NN)c(=O)c3ccc(F)cc32)cc1	–	-13.2% (inactive)
COC(=O)C(NC(C)=O)(Nc1nc2c(s1)CCCC2)C(F)(F)F (stereo not given)	–	-25.1% (inactive)
CCOc1ccccc1NC(=O)CN1CCN(S(=O)(=O)c2ccc(Br)cc2)CC1	–	-17.6% (inactive)
NC(=O)C1=C[C@@H](c2ccc3c(c2)OCO3)C[C@@H](OCCCCO)O1	–	2.17% (inactive)
C[C@@H](C(=O)N1CCNCC1)n1cc(CCC(=O)O)nn1	–	-8.65% (inactive)
COc1ccc2c(Cl)c(C(=O)NCc3ccco3)sc2c1	–	-25.1% (inactive)
Cc1cc(C)cc(C(=O)NC2C(=O)N3C(C(=O)O)=C(CSc4nnc(C)s4)CSC23)c1 (stereo not given)	–	7.63% (inactive)
O=c1cccc(-c2ccc(Br)cc2)o1	–	-3.89% (inactive)
Cc1ccc(CNC(=O)CCNS(=O)(=O)c2ccc3c(c2)oc(=O)n3C)cc1	–	-16.1% (inactive)
CCOc1ccccc1-n1c(SCC(=O)N2CCCC2)nnc1-c1ccoc1C	–	-5.39% (inactive)
CNS(=O)(=O)c1cnccc1N1CCN(c2cccc(C)c2)CC1	–	8.13% (inactive)
O=C(NNS(=O)(=O)Cc1ccccc1)c1ccc([N+](=O)[O-])cc1	–	-9.44% (inactive)
CC(Sc1ncnc2c1cnn2-c1ccccc1)C(=O)Nc1ccc(N2CCOCC2)cc1 (stereo not given)	–	-1.88% (inactive)
COc1ccc(-n2cnc3cc(C(=O)NC4CCCC4)ccc32)cc1	–	-25.9% (inactive)
CCn1c(=O)cc(SCC(=O)NCc2ccc3c(c2)OCO3)c2ccccc21	–	-1.5% (inactive)
Cn1c(=O)n(C)c2cc(C(=O)Nc3ccc(Br)cc3)ccc21	–	-23% (inactive)
Cc1cccc(C(=O)NCCCN(C)CCCNC(=O)c2cccc(C)c2)c1	–	-2.23% (inactive)
O=C(c1ccc(CN2CCOCC2)cc1)N1CCN(c2ccccc2F)CC1	–	-29.9% (inactive)
CN(CCCNC(=O)CN1C(=O)CC(C)(C)S(=O)(=O)c2ccccc21)C1CCCCC1	–	-1.88% (inactive)
CC(C)(C)Nc1nc(-c2ccccn2)nc2ccccc12	4.11 µM (active)	–
O=c1c2ccccc2nc2n1C(CSCc1ccccc1)CS2 (stereo not given)	6.51 µM (active)	–
O=C(CSc1nc(Nc2ccccc2)nc(N2CCOCC2)n1)Nc1cc(Cl)ccc1O	29.1 µM (active)	–
S=c1[nH]nc(-c2ccc(Cl)cc2)n1CC1CCCO1 (stereo not given)	–	-20.9% (inactive)
COc1cccc(OC)c1C(=O)N1CCN(Cc2cccnc2)CC1	–	-17.6% (inactive)

SMILES	Potency	activity change, negative = growth inhibition
COc1ccc(C)cc1-n1nnnc1SCc1nc2ccccc2c(=O)[nH]1	9.2 µM (active)	–
COc1ccc(S(=O)(=O)N2CCC(C(=O)OCC(=O)c3ccccc3)CC2)cc1[N+](=O)[O-]	–	-10.2% (inactive)
CCCNC(=O)C1CCN(c2nc3ccc(C)cc3[nH]2)CC1	–	-6.49% (inactive)
COc1ccc2oc(=O)c(C(=O)N3CCCc4ccccc43)cc2c1	–	-27.3% (inactive)
CC1CCCCN1S(=O)(=O)c1ccc(F)c(C(=O)Nc2ccccc2C(F)(F)F)c1 (stereo not given)	18.4 µM (active)	–
O=C(CSc1nnc2n1CCCN2)c1ccccc1	–	17.1% (inactive)
Cc1ccc(F)c(NC(=O)CCOc2ccccc2C)c1	–	-6.79% (inactive)
Cc1c(CCO)sc[n+]1CC(=O)c1ccc2ccccc2c1	15.8 µM (active)	–
CC(C)NC(=O)N1CC[C@@]2(CCCN(C(=O)c3cccn3C)C2)C1	–	-10.1% (inactive)
CCCN(C(=O)CSc1nnc(N)s1)c1c(N)n(Cc2ccccc2)c(=O)[nH]c1=O	inactive	–
CN1CCN(S(=O)(=O)c2ccc(NC(=O)C3CCCO3)cc2)CC1 (stereo not given)	–	-6.78% (inactive)
COc1cc(CO)ccc1OCC(=O)Nc1cccc2ccccc12	–	-4.31% (inactive)
COc1ccc(/C=N/OCC(=O)N(Cc2ccccc2)c2ccccc2C(=O)O)cc1	–	-1.1% (inactive)
O=C(COC(=O)c1ccc(F)cc1)Nc1ccc2c(c1)OCO2	–	-23.8% (inactive)
Cc1nn(C(C)C(=O)N2CCOCC2)c(=O)c2nn(-c3ccccc3)c(C)c12 (stereo not given)	–	10.9% (inactive)
CS(=O)(=O)N(CC(=O)N1CCCCCC1)c1cccc(Cl)c1Cl	–	-28.3% (inactive)
COc1ccccc1N1CCN(C(=O)c2cc(=O)c3cc(C)ccc3o2)CC1	23.1 µM (active)	–
Cc1ccnc(NC(=O)c2ccco2)n1	–	5.09% (inactive)
C/C(CC(=O)Nc1cccc(F)c1)=N\NC(=O)C(=O)NC1CCCCC1	–	-22.7% (inactive)
Cc1ccccc1N1CCN(C2CCCN(C(=O)c3ocnc3C)C2)CC1 (stereo not given)	–	-25.4% (inactive)
CCOC(=O)C1CCN(C(=O)Nc2ccc(C)c(Cl)c2)CC1	–	-18.4% (inactive)
CC(C)c1ccc(OCC(O)CN2CCN(c3ccccn3)CC2)cc1 (stereo not given)	10.3 µM (active)	–
O=C1CN(C(=O)c2ccccc2F)C(c2ccc(F)cc2)c2cc(F)ccc2N1 (stereo not given)	–	-11.5% (inactive)
CC(C)(C)n1ncc2c(=O)n(Cc3ccc(Cl)cc3)cnc21	23.1 µM (active)	–

SMILES	Potency	activity change, negative = growth inhibition
COc1cccc(NC(=S)N(Cc2ccc(C)cc2)Cc2ccccn2)c1	–	-29.4% (inactive)
CCCOc1ccccc1C1CC(=O)Nc2cc3c(cc21)OCO3 (stereo not given)	1.84 µM (active)	–
Cc1nc2c(-c3ccccc3)c(C)[nH]n2c(=O)c1Cl	–	-2.41% (inactive)
C/C(N)=C(/C#N)C(=O)COC(=O)CNS(=O)(=O)c1ccc(C)cc1	–	-4.68% (inactive)
CCCOC(=O)Nc1ccccc1C(N)=O	–	-26.5% (inactive)
O=C(CN1CCC(NC(=O)C2CC2)CC1)Nc1ccccc1[N+](=O)[O-]	–	-8.6% (inactive)
CCN(CC(=O)NCc1cccs1)C(=O)c1cccc(S(=O)(=O)Nc2ccccc2OC)c1	–	-11.2% (inactive)
CSCCC(NC(=O)c1cc([N+](=O)[O-])cc([N+](=O)[O-])c1)c1nc2ccccc2[nH]1 (stereo not given)	16.4 µM (active)	–
C/C(CC(O)(/C=N/O)c1ccccc1)=N\O (stereo not given)	–	-2.03% (inactive)
O=C(NCCc1cccc(F)c1)C1CC(O)CN1C(=O)Nc1ccccc1 (stereo not given)	inactive	–
CSc1ncccc1C(=O)N1CCCC(CCC(=O)NCc2ccccc2F)C1 (stereo not given)	–	1.92% (inactive)
O=C(COC(=O)c1ccccc1Br)Nc1nnc(-c2ccccc2)o1	–	-7.07% (inactive)
COc1ccccc1-c1cc2nc(NCc3cccc(Cl)c3)ccn2n1	18.4 µM (active)	–
COc1ccccc1NC(=O)CCSc1nnc(-c2ccc(O)cc2)o1	–	-19.5% (inactive)
Cc1cn(C)c(CC(=O)NCc2ccccc2)c1C(=O)O	–	10% (inactive)
Cc1c(/C=N/N2C(=O)C3C4C=CC(C4)C3C2=O)c2ccccc2n1C (stereo not given)	–	-28.9% (inactive)
COc1ccc(NC(=O)N2CC3(CCN(C(=O)c4cccn4C)CC3)C2)cc1	–	-17.9% (inactive)
COc1cc(NC(=O)c2ccc(CNc3c(N4CCCC4)c(=O)c3=O)cc2)cc(OC)c1OC	–	-25.3% (inactive)
CC1(C(=O)NCc2ccc(F)c(F)c2)Cc2c(-c3ccc4c(c3)OCO4)ccnc2O1 (stereo not given)	2.91 µM (active)	–
CC(C)(c1ccccc1)c1ccc(OCCN)cc1	11.6 µM (active)	–
Cc1cccc(C(=O)NNC(=O)c2cccc([N+](=O)[O-])c2)c1	–	5.26% (inactive)
O=C(CSc1ccccc1F)NC1CCS(=O)(=O)C1 (stereo not given)	–	4.81% (inactive)
